Experimental data from PubChem BioAssay AID924 (National Center for Advancing Translational Sciences (NCATS), 2007).
In all, about 130,000 compounds went through this assay and about 1,200 (0.92%) were called active. Not shown: some 3% with an inconclusive outcome. The call rests on the fitted dose curve; in most records, active means well fitted cell-killing curve with a large enough effect; inconclusive means small, poorly fitted or top-dose-only effect; inactive means no such curve, though single readings can be large or run the other way. Many of the other results were omitted from the sample, so actives are more common in it than they were.

Assay: qHTS Screen for Compounds that Selectively Target Cancer Cells with p53 Mutations: Cytotoxicity of p53ts Cells at the Permissive Temperature; further: nearly all actives have a fitted effect of over 55% in size;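 on activity change, negative = cytotoxicity: 0% = DMSO and -100% = full killing by reference compound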
Details: H1299-p53A138V at 32C, ATP luminescence viability, 24 h; series mostly up to 46.1 µM; activity change, negative = cytotoxicity: at the top concentration
Source text: NIH Chemical Genomics Center [NCGC] NIH Molecular Libraries Screening Centers Network [MLSCN] MLSCN Grant: 1 X01 MH079844-01 Assay Submitter (PI): Dr. SUN, YI, University of Michigan NCGC Assay Overview: Synthetic Lethal Screen for Compounds to Kill Cancer Cells with p53 Mutation. Tumor suppressor gene p53 serves as a major cellular barrier against tumorigenesis. […] The goal of this screening is to identify small molecule probes that selectively kill cancer cells with mutations in p53. This screening was carried out using two lines of H1299 lung cancer cells. The H1299-p53 A138V line express a temperature sensitive p53 mutant (p53ts) in which the mutant p53 protein (A138V) is in the mutant confirmation when grown at 39C (the nonpermissive temperature) and in the wild type conformation when grown at 32C (the permissive temperature). A H1299-neo line (p53 null) grown at both 39C and 32C were used as counter-screens to filter out false positive associated with temperature shifting. The small molecular compounds that selectively target mutant p53-containing cancer cells were selected as candidate probes for further study. A cytotoxicity assay based on the measurement of ATP contents in cells was used in this screen. Concentration-responses of all the compounds in the library collection were determined in qHTS using the cell lines and temperature conditions as above.
NCGC Assay Protocol Summary: Both the H1299-p53A138V and H1299-neo cell lines were provided by Dr.Yi Sun, a PI at the University Michigan. The cells were maintained and cultured at 37C. The resuspended frozen cells were used to plate the cells in the 1536-well assay plates at a density of 600 cells per well in 5 ul medium. The assay plates with the cells were incubated at 37C for 16 to 30 hours before the experiments. The library compounds in DMSO solution were added to the cells in assay plates and incubated 24 hours at 39C (for mutant p53 conformation) or 32C (for normal p53 conformation as control). An ATP_lite assay kit (PerkinElmer) was used to determine the cell viability. Tomaxifen (100uM) was used as the positive control for cell killing. Data were normalized to the controls for basal activity (DMSO only) and 100% killing (100uM tamoxifen). AC50 values were determined from concentration-response data modeled with the standard Hill equation. P53 assay protocol: 1. Reagent; 5 uL H1299-p53A138V or H1299-neo cell cells/well 2. Time; overnight; 37C incubation 3. Compounds; 23 nL; 5.9 nM to 46 uM 4. Controls; 23 nL; Tamoxifen 100 uM 5. Time; 24 hr; 37C incubation 6. Reagent; 3 uL; ATP_Lite reagent 7. Time; 20 min; Room Temperature 8. Detection; Luminescence; Viewlux plate reader Keywords: p53, synthetic lethal, cancer, cell viability, cytotoxicity, H1299 cell line, luminescence, MLSMR, MLSCN, NIH Roadmap, qHTS, NCGC
Potency means the concentration at half of the fitted maximal effect.

Structure (SMILES)	Potency	activity change, negative = cytotoxicity
CC(C)Oc1ccc(NC(=O)c2cc3ccccc3o2)cc1	6.31 µM (active)	
O=C(Nc1ccc(Cl)cc1C(=O)c1ccccc1)c1cc(Cl)cc(Cl)c1		-9.25% (inactive)
Cc1cccc(Cn2cccc(C(=O)Nc3ccc4c(c3)OCCO4)c2=O)c1		-2.43% (inactive)
CN(C)C1C(=O)C(C(N)=O)=C(O)[C@@]2(O)C(=O)C3=C(O)c4c(O)cccc4[C@@](C)(O)C3C[C@@H]12 (stereo not given in full)		-3.32% (inactive)
N#Cc1c(Cl)c(Cl)c(Cl)c(C#N)c1Cl	3.98 µM (active)	
Cc1nnc(NC(=O)c2cccn(Cc3cccc(F)c3)c2=O)s1		-14.1% (inactive)
CCN1C[C@]2(COC)C(O)C[C@H](OC)[C@@]34C5C[C@]6(O)C(OC)C(O)[C@](OC(C)=O)(C5C6OC(=O)c5ccccc5)C(C(OC)C23)C14 (stereo not given in full)		-5% (inactive)
Cc1ccc(NC(=O)N(Cc2ccc3c(c2)OCO3)C2CCN(Cc3ccccc3)CC2)cc1F		-27.3% (inactive)
CC(C)Nc1nc(Cl)nc(NC(C)C)n1		2.45% (inactive)
CN(C)c1cccc(C(=O)Nc2nc3ccc(S(=O)(=O)NC(C)(C)C)cc3s2)c1		32.2% (inactive)
C[C@H](CCC(=O)O)[C@H]1CC[C@@H]2[C@H]3CC[C@H]4C[C@H](O)CC[C@@]4(C)[C@@H]3CC[C@@]21C		5.89% [at 9.22 µM] (inactive)
Cc1ccc(-n2c(/C=C/c3cccc(C(F)(F)F)c3)nc3ccccc3c2=O)cc1		-5.31% (inactive)
CC(C)(c1ccc(OC[C@@H]2CO2)cc1)c1ccc(OC[C@H]2CO2)cc1	12.6 µM (active)	
C=CC#N		-9.3% [at 1.84 µM] (inactive)
CC[C@@H]1CN2CC[C@@H]1C[C@H]2[C@H](O)c1ccnc2ccc(OC)cc12		0.789% (inactive)
Cc1ccc(Cl)cc1N1CCN(C(=O)C2CCC(CNS(=O)(=O)c3cccs3)CC2)CC1 (stereo not given)		37.8% (inactive)
Cn1cc(/C=C/c2nc3ccccc3c(=O)n2-c2ccccc2)c2ccccc21		-13.4% (inactive)
CC(=O)c1c(O)c(C)c(O)c(Cc2c(O)c3c(c(C(=O)/C=C\c4ccccc4)c2O)OC(C)(C)C=C3)c1O		-20.2% (inactive)
COc1ccc(NC(=O)Nc2cccc3cccnc23)cc1	12.6 µM (active)	
CCOC(=O)c1ccc(N2C(=O)c3[nH]nc(-c4ccccc4)c3C2c2ccc(C(C)C)cc2)cc1 (stereo not given)		18.8% (inactive)
